FAS TE block: FAS thioesterase (human) inhibition. P49327. recombinant FAS-TE, OMFH fluorogenic substrate, fluorescence endpoint. inhibition, % at 15 µM. 0.67% of 360,000 active. AID 602261;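 active means compounds whose normalised, plate-corrected inhibition of enzyme fluorescence in the single-dose primary screen is 50% or more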
NadD block: NadD (S. aureus) enzyme inhibition | 0.78% of 360,000 active | purified NadD enzyme, colorimetric absorbance read-out | inhibition, % at 20 µM | AID 602399; in the data active means inhibition above about 26%
ATG4B inh: ATG4B (human) cysteine protease inhibition; AID 504462; ATG4B cleavage of LC3-PLA2, NBD-HPC fluorescence, 1 h; Q9Y4P1; 0.51% of 340,000 active; inhibition, % at 8.33 µM; in the data active means inhibition above about 40%
Target sequence (Q9Y4P1 whole entry, looked up): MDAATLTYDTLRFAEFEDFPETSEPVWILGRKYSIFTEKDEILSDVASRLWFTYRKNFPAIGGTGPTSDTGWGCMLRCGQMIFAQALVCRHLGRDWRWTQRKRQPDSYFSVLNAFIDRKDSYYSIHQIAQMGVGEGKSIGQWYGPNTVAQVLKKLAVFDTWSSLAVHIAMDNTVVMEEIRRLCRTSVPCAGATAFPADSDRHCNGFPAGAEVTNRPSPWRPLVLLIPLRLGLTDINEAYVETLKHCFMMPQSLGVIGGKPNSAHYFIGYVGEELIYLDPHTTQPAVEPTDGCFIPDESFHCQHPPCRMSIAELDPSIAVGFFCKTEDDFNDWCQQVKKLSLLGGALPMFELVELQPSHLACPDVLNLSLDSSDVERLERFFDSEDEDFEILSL
Calb FLC: affects C. albicans growth with fluconazole | C. albicans CaCi-2 (fluconazole-resistant clinical isolate) + fluconazole, Alamar Blue growth, 48 h | growth inhibition, % (test concentration not listed) | 0.57% of 300,000 active | AID 1979;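 active means growth inhibition above about 58% in most replicates, limit read from the data, passing the limit was not always enough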;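 further: all wells also contain fluconazole at 8 µg/ml as a sub-toxic cotreatment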
Mot1-301 SUMO: SUMOylation pathway inhibition by Mot1-301 growth rescue | S. cerevisiae Mot1-301 growth rescue, ATP luminescence, 38.5C; percent above DMSO median, 100 means doubled | growth rescue, % at 18.8 µM | 1% of 320,000 active;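 active means every valid replicate shows activation above 250% relative to neutral control wells; inactive means the rest, any valid replicate at or below 250%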
FAS-TE conf: confirmation of human fatty acid synthase thioesterase inhibitors; 45% of 2,300 active; shares compounds with FAS TE block; inhibition, % at 15 µM; recombinant FAS-TE, OMFH fluorogenic substrate, fluorescence; AID 624325;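 active means compounds inhibiting the enzyme by at least 50% at 15 µM in any one of the replicates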
Each line names hits and unclear results; the compound was inactive in the other large screens (follow-up assays come after a bar, where shown). In the library only some 3.1% were active in any assay of this set; here they are far more common.

O=C(CSc1nc2nc(-c3cccs3)cc(C(F)(F)F)c2c(=O)[nH]1)Nc1c(F)c(F)c(F)c(F)c1F	FAS TE block 50.2 | FAS-TE conf inactive
CC(C)(C)N1C(=O)[C@H]2[C@@H](c3ccc(Br)cc3)N3C(=O)N(c4cccc(Cl)c4)C(=O)[C@@]3(Cc3ccccc3)[C@H]2C1=O	FAS TE block 96 | FAS-TE conf inactive
CCN1C(=O)[C@H]2[C@@H](c3ccc(-c4ccccc4)c(OC)c3)N[C@@](Cc3ccccc3)(C(=O)OC)[C@H]2C1=O	FAS TE block 68.6 | FAS-TE conf inactive
CCOC(=O)C1CCN(C(=O)c2ccc3c(=O)n4nc(Nc5ccccc5OC)sc4nc3c2)CC1	FAS TE block 54 (no result: ATG4B inh, Calb FLC, Mot1-301 SUMO) | FAS-TE conf 59
O=C(NC1CCCC1)C(c1c[nH]c2ccccc12)N(C(=O)Cn1nnc(-c2ccc(Cl)cc2)n1)c1ccccc1 (stereo not given)	FAS TE block 64.5 | FAS-TE conf inactive
Cn1c(O)c(N=NC(=S)Nc2ccccc2F)c2cc(S(=O)(=O)N3CCOCC3)ccc21	none (no result: Mot1-301 SUMO)
O=C(Nc1ccc(S(=O)(=O)N2CCCC2)cc1)N1c2ccccc2Sc2ccccc21	FAS TE block 76.3 | FAS-TE conf inactive
O=C(CCn1c(=O)c2ccccc2n(Cc2cccc([N+](=O)[O-])c2)c1=O)N1CCc2ccccc2C1	FAS TE block 86.6 | FAS-TE conf 47.1
CCOC(=O)c1c(/N=C/c2ccc(OC)cc2O)sc2c1CCN(C)C2	none
CC(Oc1ccccc1)C(=O)N1CCC2(CC1)Oc1ccc(F)cc1C(=O)C21CC(c2ccccc2)=NO1 (stereo not given)	FAS TE block 61.5 | FAS-TE conf inactive
COc1ccc([N+](=O)[O-])cc1NC(=O)CCCOc1ccccc1	FAS TE block 67.8 | FAS-TE conf 70.6
CC(=O)Nc1ccc(CN2CCc3c([nH]c4ccccc34)C2C(C)(C)C)cc1 (stereo not given)	none
Cc1ccc(NC(=O)C2(c3ccc([N+](=O)[O-])cc3)CCCC2)cc1	FAS TE block 60.2 | FAS-TE conf 50.8
COc1ccc(S(=O)(=O)N2CCCCC2)cc1NC(=O)c1cccc(S(=O)(=O)N2CC(C)OC(C)C2)c1 (stereo not given)	FAS TE block 65.3 (no result: Calb FLC, Mot1-301 SUMO) | FAS-TE conf inactive
Cc1cc(S(=O)(=O)c2ccc(Cl)cc2)nc(S(=O)(=O)c2ccc(Cl)cc2)c1C#N	FAS TE block 68.6 (no result: ATG4B inh, Calb FLC, Mot1-301 SUMO) | FAS-TE conf 71.6
O=C(CCNC(=O)c1ccc(Br)cc1)NC1CCCCCC1	none (no result: Calb FLC)
CCC(c1nnnn1-c1ccc2c(c1)OCCO2)N1CCN(c2ccc(C(F)(F)F)cc2[N+](=O)[O-])CC1 (stereo not given)	none (no result: ATG4B inh, Calb FLC, Mot1-301 SUMO)
COC(=O)c1c(N2C(=O)[C@H]3[C@@H](C2=O)[C@]2(C(=O)Nc4ccc(C)cc42)N2CCC[C@@H]32)sc(C)c1C	none (no result: FAS TE block, NadD block, ATG4B inh)
O=C(CSc1ncnc2c1nnn2Cc1ccccc1)NC1CCCCC1	FAS TE block 57.7 | FAS-TE conf 49.1
Cc1c(Br)c([N+](=O)[O-])nn1CC(=O)N1CCc2ccccc2C1	FAS TE block 64.2 | FAS-TE conf 59.5
Cc1ccc([C@H]2C(C(=O)O)=CC[C@@H](c3cccc(Cl)c3)N2S(=O)(=O)c2ccc(C)cc2)cc1	none (no result: Calb FLC, Mot1-301 SUMO)
CCOC(=O)[C@@H]1[C@H]2COc3ccc(Br)cc3[C@H]2N2C(=O)N(c3ccc(C)cc3)C(=O)[C@]12C	FAS TE block 60 | FAS-TE conf inactive
C=CCn1c(SCc2ccc(Br)cc2F)nc2cc(C(=O)O)ccc2c1=O	FAS TE block 61.7 | FAS-TE conf 65.0
CCOC(=O)N1CCN(C(=O)C(=O)Nc2sc3c(c2C(=O)O)CC(C)(C)OC3)CC1	none
CC(C)(C)c1ccc(OCCC(=O)OCC(=O)NC(=O)NC2CCCC2)cc1	none
CC(C)c1ccc(CCNC(=O)c2ccc([N+](=O)[O-])cc2)cc1	FAS TE block 66.5, Calb FLC inconclusive | FAS-TE conf 73.0
O=c1c2sc3nc(N4CCOCC4)c4c(c3c2ncn1-c1ccccc1)CCCC4	none
Cc1cc(-c2ccccc2)nc(N/N=C/c2ccc([N+](=O)[O-])cc2)n1	FAS TE block 67.3 | FAS-TE conf 46.3
COc1ccc(CNCCC2(Cc3ccccc3)CC(C)N(C)CC2C)cc1OC (stereo not given)	none
CCn1cc(C(=O)NC(C)CCc2ccccc2)c(=O)c2cc(S(=O)(=O)N(C)C)ccc21 (stereo not given)	FAS TE block 62.8 | FAS-TE conf inactive
CCCSc1ccc([C@H]2N[C@@](Cc3ccccc3)(C(=O)OC)[C@H]3C(=O)N(CC)C(=O)[C@@H]23)cc1	none
CCN(CC)C(=O)[C@H]1CC(CC(=O)NCCN2CCOCC2)C(=O)N2CCc3c([nH]c4ccccc34)[C@]12C (stereo not given in full)	none (no result: Calb FLC)
CCN(CC)c1c(C)nc2ccc(C(=O)N3CCN(C(=O)c4ccco4)CC3)cn12	none (no result: ATG4B inh, Calb FLC, Mot1-301 SUMO)
CCN1CCN(c2ccc(NC(=O)c3ccc(Br)o3)cc2)CC1	none (no result: Mot1-301 SUMO)
CN(C(=O)C1CCC(CNS(=O)(=O)c2cccc3cccnc23)CC1)C1CCCCC1 (stereo not given)	none
Cc1cc(C)c(S(=O)(=O)NCc2ccc3c(c2)OCO3)cc1C	none
CCC(C)Sc1ccc(-c2nc3ccc(C)cn3c2NC2CCCCC2)cc1 (stereo not given)	none (no result: FAS TE block, NadD block)
CC1(C)C(=O)Nc2ccccc2N1C(=O)COc1ccc(C#N)cc1	none (no result: Calb FLC)
COc1ccc(C(=O)CSc2nnc(-c3ccc(C)cc3)o2)cc1	none
CCCCCCNC(=O)CNC(=S)N(Cc1cccs1)C1CCCCC1	none
CNc1cc(-c2cccc(N(C)C)c2)ncn1	none (no result: ATG4B inh, Calb FLC, Mot1-301 SUMO)
CC(NC(=O)C1CCN(S(=O)(=O)c2cc([N+](=O)[O-])ccc2Cl)CC1)c1ccccc1 (stereo not given)	none
Cn1c(=O)c2c([nH]c(=S)n2CCCc2ccccc2)n(C)c1=O	none
CCN1C(=O)[C@H]2[C@@H](c3ccc(-c4ccc(C(C)=O)cc4)c(OC)c3)N[C@@](Cc3ccccc3)(C(=O)OC)[C@H]2C1=O	FAS TE block 65.3 | FAS-TE conf inactive
O=C(CCSCCC(=O)NCc1ccco1)NCc1ccco1	none (no result: FAS TE block, NadD block, Calb FLC)
O=C(N=c1ccn(-c2nc3ccccc3nc2NS(=O)(=O)c2ccccc2)cc1)c1cccs1	none
CCOC(=O)C1(C)CCCN(C(=O)c2ccc(OC)c(OC)c2)C1 (stereo not given)	none (no result: ATG4B inh, Calb FLC, Mot1-301 SUMO)
COC(=O)c1ccccc1NC(=S)N(Cc1ccc2c(c1)OCO2)Cc1cc2ccc(C)cc2[nH]c1=O	FAS TE block 79.4 | FAS-TE conf inactive
O=C(NCc1ccccc1)C1Cc2c(-c3ccc4c(c3)OCO4)ccnc2O1 (stereo not given)	none (no result: ATG4B inh, Calb FLC, Mot1-301 SUMO)
